Results: ChEMBL document CHEMBL3988442, “University of Dundee, Small-Polar-MMV Screening Library” (2021)
The campaign covered roughly 69,000 compounds. About 950 (1.4%) showed an effect of 50% or more. The sample holds strong results, similar compounds and a random draw of the others, so the mix is not that of the screen.

System: Mycobacterium tuberculosis
Assay: Cornell M. t heat shock assay; note: in the data most compounds retested in dose-response had high values
Format: functional, organism-based
Design: dose or concentration left out as unconfirmed

Row | Compound | Percent Effect [%]
1 | Cc1cnc(C(=O)N2CCCC(c3c(C)c(=O)nc4n3CCC4)C2)cn1.Cl (centres undefined) | -2.984
2 | Cc1cccc(C2(O)CCN(Cc3ccccc3N3CCCC3)CC2)c1 | 106
3 | Cc1ccsc1C1CCCCCN1Cc1cn(C)nc1C (centres undefined) | 17.22
4 | Cc1ccc(N2C[C@@H]3OCCN(CC4CC4)[C@@H]3C2)nn1.O=C(O)C(F)(F)F | 21.44
5 | CN1CCN(C(=O)c2ncn3c2CN(C)S(=O)(=O)c2ccccc2-3)CC1.O=C(O)C(F)(F)F | -21.31
6 | COCCN1C(=O)C[C@H]2[C@H]1CCN2Cc1ccccc1.O=C(O)C(F)(F)F | 3.349
7 | Cc1nccn1CCCn1cncc1-c1ccc2c(c1)CCCN2C.Cl | -22.83
8 | CC(C)C(=O)Nc1cc(C(C)(C)C)nn1-c1ccccn1 | 4.241
9 | Cc1nn(-c2cc(Cl)cc(Cl)c2)c(C)c1CCC(=O)O | 19.8
10 | CC(=O)N1C[C@@H]2CC[C@H](C1)N(S(=O)(=O)c1cc(F)ccc1C)C2 | -2.155
11 | Cc1ccc(CN2CCC[C@]3(C(=O)O)CN(C)C[C@@H]3C2)s1.O=C(O)C(F)(F)F.O=C(O)C(F)(F)F | 10.8
12 | Fc1ccc(CN2CCO[C@H]3[C@H](OCc4ccncc4)CC[C@@H]32)cc1.O=C(O)C(F)(F)F.O=C(O)C(F)(F)F | 22.03
13 | COc1ccc(Cn2c(C3CCNCC3)cc3cccnc32)cc1.Cl | 2.964
14 | O=C1CCNc2ncc(-c3ccccc3Cl)cc2CN1C1CC1 | 39.75
15 | CN1CCN(C(=O)c2ccc3c(c2)nc(N2CCOCC2)n3C)CC1=O | 2.08
16 | Cl.O=C(c1ccccc1Cl)N1CCN(CCc2ccccn2)CC1 | -2.792
17 | CN(Cc1nc2ccccc2c(=O)[nH]1)C1CC(=O)N(C2CC2)C1=O (centres undefined) | 51.11
18 | Cc1cc(C)c(CNC(=O)NCCNc2cnccn2)c(=O)[nH]1 | -7.276
19 | CCSCCNc1nc2c(s1)c(C)nn2C | 6.366
20 | CC(C)Cn1cnc2ccc(NC(=O)CCCn3cccn3)cc2c1=O | 60.75
21 | Cl.c1cnc(Nc2cncc(C3CCCN3)n2)cn1 (centres undefined) | 54.88
22 | COCCNC(=O)c1sc2ccccc2c1C1CCC(CN)CC1.Cl (centres undefined) | 16.29
23 | O=C(O)C(F)(F)F.c1ccc(CN2Cc3nccn3CC(Cn3cccn3)C2)nc1 (centres undefined) | 11.05
24 | Cn1cnc2c1CCN(Cc1csc(-c3ccsc3)n1)C2 | 121.8
